# An excerpt weighted towards active compounds, which were near 5.7% of everything screened.
# DAX1 inh-1 – inhibitors of DAX1 repression of SF-1 activated StAR promoter. HEK293T StAR-luciferase reporter, SF-1/DAX-1 repression relief. inhibition, % at 6.8 µM. actives 1.1% (n = 370,000). AID 652010;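 active = inhibition above the mean over all tested compounds plus 3 SD, cut at about 3.6% in these data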;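 note: 0% = DAX-1 cells with DMSO and 100% = cells lacking DAX-1 with DMSO; higher inhibition means more luminescence from relief of DAX-1 repression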
# DAX1 inh-2 – inhibits human nuclear receptor DAX1. P51843. HEK293 Gal4-DAX1 luciferase reporter, luminescence. AID 504766. actives 0.99% (n = 340,000). inhibition, % at 6.75 µM;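 active = inhibition above the mean over all tested compounds plus 3 SD, cut at about 4.2% in these data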;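 note: 0% = DAX1-transfected cells with DMSO and 100% = empty-vector control cells with DMSO; inhibition shows as a rise in luminescence from relieved DAX1 repression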
# ssDAF12 agonist – S. stercoralis DAF-12 activation, primary screen | HEK293 ssDAF-12/GRIP1 lit1-tk-luc reporter, luminescence; % of 3 µM dafachronic acid response | activation, % at 6.8 µM | actives 1% (n = 370,000);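 active = activation above the mean over all tested compounds plus 3 SD, cut at about 0.9% in these data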;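 note: 0% = DMSO-only wells and 100% = 3 µM delta7-dafachronic acid wells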
# hgDAF12 agonist – activates the H. glycines DAF-12 receptor ligand-binding domain; HEK293 GAL4-hgDAF12 UAS-luciferase reporter, agonist luminescence; normalized to butyrate control; activation, % at 6.8 µM; actives 1.8% (n = 370,000); AID 687014;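 active = activation above a cutoff set at the mean of all screened compounds plus 3 SD, cut at about 10% in these data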;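 note: 0% = DMSO wells and 100% = sodium butyrate wells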
# hcDAF-12 act – activators of H. contortus DAF-12 nuclear receptor. activation, % at 6.8 µM. actives 1.4% (n = 370,000). HEK293 hcDAF-12 lit1-tk-luc reporter, luminescence; 0% DMSO, 100% Δ7-dafachronic acid;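 active = activation above the mean of all tested compounds plus 3 SD, cut at about 5.5% in these data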;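 note: 100% = response to 3 µM Δ7-dafachronic acid high control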
# AHR act – human AHR activation; P35869; AHR-responsive luciferase reporter cells, luminescence; activation, % at 5 µM; actives 2.5% (n = 320,000); AID 2796; in the data active = activation above about 47%;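 note: 0% = vehicle wells and 100% = reference agonist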
# LXR ag – activates human LXR-beta, counter-screen for hcDAF-12 agonists; HEK293 Gal4-LXR tk-luc reporter, luminescence, 24 h; normalized: DMSO 0%, positive control 100%; 3,400 tested, under 10 active; activation, % at 6.8 µM; shares compounds with hcDAF-12 act;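 active = mean percent activation of the reporter above a cutoff set as the average over tested compounds plus their standard deviation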
# Target sequence (P55055 whole entry, looked up, the tested form may be a part): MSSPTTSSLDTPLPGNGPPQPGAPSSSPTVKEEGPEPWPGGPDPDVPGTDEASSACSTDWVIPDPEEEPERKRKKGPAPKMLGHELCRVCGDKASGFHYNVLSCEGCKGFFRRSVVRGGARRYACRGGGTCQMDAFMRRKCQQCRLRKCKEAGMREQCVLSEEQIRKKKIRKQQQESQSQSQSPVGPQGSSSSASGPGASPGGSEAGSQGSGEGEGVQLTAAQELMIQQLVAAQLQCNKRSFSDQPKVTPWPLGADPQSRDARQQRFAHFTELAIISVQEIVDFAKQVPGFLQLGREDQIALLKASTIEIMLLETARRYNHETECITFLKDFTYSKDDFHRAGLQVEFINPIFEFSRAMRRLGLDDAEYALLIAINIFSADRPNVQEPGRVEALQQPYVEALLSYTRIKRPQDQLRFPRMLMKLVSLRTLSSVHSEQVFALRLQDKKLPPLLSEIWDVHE
# hcDAF12 conf – hcDAF-12 agonism, confirmation assay; shares compounds with hcDAF-12 act; AID 743032; actives 61% (n = 3,400); activation, % at 6.8 µM; HEK293 hcDAF-12 lit1-tk-luc reporter, luminescence; % of Δ7-dafachronic acid response;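 active = mean activation across triplicate tests above the threshold derived from the earlier primary screen, cut at about 5.5% in these data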;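 note: 0% = DMSO only wells and 100% = 3 µM Δ7-dafachronic acid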
# The depositor's hits bear a star; . = not tested or not shown.
SMILES,DAX1 inh-1,DAX1 inh-2,ssDAF12 agonist,hgDAF12 agonist,hcDAF-12 act,AHR act,LXR ag,hcDAF12 conf
O=C(N/N=C/c1ccc(-c2cccc(C(F)(F)F)c2)o1)c1ccccc1O,0,0,-1,1,0,18,.,.
O=c1ccc(-c2ccc(S(=O)(=O)N3CCN(c4ccccc4)CC3)o2)n[nH]1,0,0,0,-1,-1,1,.,.
O=C1CC(c2ccc(S(=O)(=O)NC3CC3)cc2)CN1 (stereo not given),0,1,-2,-1,-1,-1,.,.
Cc1ccc(Nc2nc(N/N=C/c3c[nH]c4ccccc34)nc(N3CCOCC3)n2)cc1,0,-1,1.1*,1,7.5*,51*,-1,-1
Cc1oc(-c2ccccc2)nc1C(=O)Nc1nccs1,2,2,1,6,8.7*,74*,1,8.5*
Cc1cc(/C=C2\Cc3ccccc3C2=O)c(C)n1-c1ccccc1,1,-1,1,8,9.0*,27,0,-1
CCCCN(C=O)c1c(CC)nc2c(OCc3ccc(Cl)cc3Cl)cccn12,-2,.,-2,-4,0,.,.,.
CN1c2ccsc2/C(=N/Nc2ccc(F)cc2)CS1(=O)=O,2,5.9*,4.7*,9,7.1*,65*,1,9.1*
CCOc1cc(C(=O)N/N=C/c2cn(-c3ccccc3)nc2-c2cc3ccccc3o2)cc(OCC)c1OCC,2,3,0,9,7.9*,.,1,5.8*
Fc1cccc2sc(Nc3nc4ccccc4s3)nc12,1,2,0,0,12*,44,1,11*
O=C1C(=Cc2cccs2)Oc2ccccc21,-1,1,0,9,0,.,.,.
Cc1ccn2c(=O)nc(SCC(=O)c3ccc(Cl)cc3)nc2c1,0,0,-1,1,-2,4,.,.
CC(C)CCNC(=O)C1CC(c2ccccc2[N+](=O)[O-])=NO1 (stereo not given),0,2,0,4,7.2*,29,0,4
Cc1cccc(NC(=O)CN(C)C(C)C(=O)Nc2ccc(S(=O)(=O)N3CCCC3)cc2)c1C (stereo not given),-2,0,-1,-3,0,.,.,.
CC(/C=N/N1CCN(c2ccccn2)CC1)=C\c1ccccc1,1,2,-1,7,6.7*,1,0,2
COc1ccc(/C(O)=C2/C(=O)C(=O)N(c3ncccn3)C2c2ccc(C(C)(C)C)cc2)cc1 (stereo not given),1,.,-1,2,-1,1,.,.
CC1=NN(C(N)=S)C(=O)C1N=Nc1ccc(Br)cc1 (stereo not given),2,3,0,5,9.8*,.,1,12*
CCCN(C1CCS(=O)(=O)C1)S(=O)(=O)c1ccc(F)cc1 (stereo not given),0,0,-1,-3,-1,-1,.,.
N#Cc1ccc(NC(=O)COC(=O)c2cccnc2Cl)cc1,0,3,-1,0,-1,-1,.,.
CCOC(=O)c1ccc(NC(=O)Nc2cccc(C)n2)cc1,0,0,0,-1,0,-4,.,.
COc1ccc(C2C(C(=O)NCCCN3CCOCC3)c3ccccc3C(=O)N2c2ccc(OC)cc2)cc1 (stereo not given),1,-1,-2,-5,1,0,.,.
O=C(O)C(CCC(C(=O)O)c1ccccc1)c1ccccc1 (stereo not given),0,0,-2,-1,-1,.,.,.
Cc1ccc(NC(=O)c2c(Cl)n(C)c3ccccc23)cc1,0,1,1.1*,10,7.0*,46,0,11*
CN(C)c1cc2c3ccccc3n(C)c2cc1N,0,2,0,4,7.6*,.,0,4
COc1ccc(-c2nc3ccccc3c(=O)n2CCOc2ccccc2C)cc1,0,6.9*,0,3,6.6*,10,0,2
SMILES,DAX1 inh-1,DAX1 inh-2,ssDAF12 agonist,hgDAF12 agonist,hcDAF-12 act,AHR act,LXR ag,hcDAF12 conf
Cc1ccc(S(=O)(=O)N2C[C@H]3C(=O)C[C@@H](c4ccc(Cl)cc4)N(S(=O)(=O)c4ccccc4C)[C@H]3C[C@H]2c2ccc(Cl)cc2)cc1,-1,0,-1,-2,0,.,.,.
NC(=O)c1ccccc1N/C=C/C(=O)c1ccc(Cl)cc1,3,-1,1,10,6.7*,-15,1,5
N/C(=N\N=C\c1ccc(O)cc1)c1nonc1N,4,3,0,16*,7.9*,1,1,5
COC(=O)c1cn(-c2nc3ccccc3s2)nn1,0,.,0,0,7.8*,.,0,3
Cc1nn(-c2ccc(N3CCCCC3)nn2)c(C)c1CCC(=O)Nc1ccc(F)cc1,0,0,0,4,-1,3,.,.
COc1cc(C=Nn2c(-c3ccccc3F)n[nH]c2=S)ccc1OCc1ccccc1,-1,.,-1,3,-3,.,.,.
Cc1cccc(-c2cc3c(N=O)c4ccccc4c-3n[nH]2)c1,3.9*,6.9*,1.2*,17*,12*,127*,2,17*
Cc1cc(C(=O)Nc2nnc(C3CCCCC3)s2)cs1,1,2,0,4,3,0,.,.
c1ccc(N2CC3COc4ccccc4C3=N2)cc1 (stereo not given),3.9*,4,2.8*,20*,16*,.,1,14*
O=C1c2cccc3cc([N+](=O)[O-])cc(c23)C(=O)N1CCN1CCCC1,-2,2,7.1*,-1,44*,.,2,17*
CCc1ccc(N2CC(C(=O)Nc3ccc4c(c3)OCCO4)CC2=O)cc1 (stereo not given),-1,0,-1,-3,-4,0,.,.
O=C(NC1CCCC1)C(c1cccnc1)N(Cc1ccc(F)cc1)C(=O)c1csnn1 (stereo not given),0,0,-1,2,-2,-2,.,.
O=c1c(=NNc2ccccc2Cl)c(=O)c2ccccc12,0,3,0,4,7.9*,.,2,24*
COc1ccc(C)cc1NC(=O)c1cccc(C(=O)Nc2cc(C)ccc2OC)n1,0,0,-1,1,0,3,.,.
Cc1cccc(/N=C/c2c(O)[nH]c3ccccc23)n1,2,3,1.2*,12*,11*,64*,1,9.2*
O=C(NC(=S)Nc1nc2c(s1)CCCC2)c1ccccc1,2,1,1.0*,11*,12*,25,2,16*

# Screening results (PubChem BioAssay)
